Out of some 360,000 compounds screened, about 2,600 (0.72%) were called active. The list comes from a sample in which actives are over-represented; it also holds similar structures and randomly drawn compounds. Unmarked numbers belong to inactive results.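 The calls were made as follows: active = inhibition above its plate's cutoff, the mean inhibition of sample wells plus 3 SD (cut at about 27% in these data); inactive = the rest.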

Sequence of Muscarinic acetylcholine receptor M4 (Homo sapiens) (P08173 whole entry, looked up): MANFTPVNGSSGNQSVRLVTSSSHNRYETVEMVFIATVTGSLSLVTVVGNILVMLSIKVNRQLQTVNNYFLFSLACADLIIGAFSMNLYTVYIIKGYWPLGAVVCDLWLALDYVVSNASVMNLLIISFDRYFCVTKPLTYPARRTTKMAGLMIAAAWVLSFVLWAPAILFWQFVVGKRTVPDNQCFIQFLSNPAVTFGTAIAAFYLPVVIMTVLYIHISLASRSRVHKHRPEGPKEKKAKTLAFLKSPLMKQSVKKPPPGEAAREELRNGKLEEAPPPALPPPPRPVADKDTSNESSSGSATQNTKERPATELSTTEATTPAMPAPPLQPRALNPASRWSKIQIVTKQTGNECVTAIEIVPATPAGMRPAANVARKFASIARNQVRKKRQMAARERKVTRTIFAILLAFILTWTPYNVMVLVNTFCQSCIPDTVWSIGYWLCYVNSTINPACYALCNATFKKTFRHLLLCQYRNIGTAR

The test addresses Muscarinic acetylcholine receptor M4 (Homo sapiens) (UniProt P08173). Put plainly: CHRM4 blockers of acetylcholine calcium response – CHO cells, Fluo-8 calcium fluorescence, primary screen (AID 624125).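 Also: 0% = acetylcholine EC80 with DMSO and 100% = DMSO without agonist.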 Conditions: CHO-hM4 cells, ACh EC80, Fluo-8 calcium fluorescence; at 3 µM; hits give high values.
Consider `CC(C)c1c(CN(C)C(C)Cc2ccccc2)n(C)n(-c2ccccc2)c1=O` (stereo not given), for which the inhibition is 66.1% (active).
Turning to `CSCCC(c1nnnn1C(C)(C)C)N1CCC(n2c(=O)[nH]c3ccccc32)CC1` (stereo not given), the inhibition is 5.14%.
As to `CCCC[N+]1(C)C2CC(OC(=O)C(CO)c3ccccc3)CC1C1OC12` (stereo not given), the inhibition was 90.4% (active).
As for `CCOP(=O)(OCC)C(NC(=O)NC)C(N)=O` (stereo not given), the inhibition is 39% (active).
Take `CCOC(=O)C(O)(c1ccc(N)c(OC)c1)C(F)(F)F` (stereo not given): the inhibition was 1.32%.
To `C[C@]12CCCCC1=CC(=O)C1C2CC[C@@]2(C)C1C[C@@H](F)[C@@H]2O` (stereo not given in full) belongs -6.29%.
For `CN1CCN(/N=C/c2c[nH]c3ccccc23)CC1`, the inhibition is -1.55%.
On to `N#Cc1ccc(Cn2cc(C(=O)c3ccco3)c3ccccc32)cc1`, for which the inhibition is 0.92%.
Regarding `CC1CCCCN1Cc1cccnc1` (stereo not given), the inhibition is 3.46%.
Regarding `CCOP(=O)(OCC)C(NC(=O)c1ccc(OC)cc1)C(Cl)(Cl)Cl` (stereo not given), the inhibition is 3.05%.
The value for `CCCC(C)n1[nH]c(=O)c2c1NC(=O)CSC2c1ccc(OC)c(OC)c1` (stereo not given) was -2%; that for `CCCCCCCCCCCCn1ccc(=N)cc1` was 71.3% (active); that for `COc1cccc(CN2CCCC(C(=O)c3ccccc3SC)C2)c1O` (stereo not given) was -1.14%.
For the compound `Cc1nn(Cc2ccccc2Cl)c(Cl)c1C(=O)OC(C(=O)NC(N)=O)C(C)C` (stereo not given), the inhibition is 1.94%.
Regarding `Cc1ccc(-n2c(O)c(C=NCC3CCCO3)c(=O)[nH]c2=O)c(C)c1` (stereo not given), the inhibition was -11%.
In the case of `COc1cc(-n2c(=S)[nH]c3ccc(C)cc3c2=O)c(Cl)cc1Cl`, the inhibition is 3.21%.
For `CC1(C)Cc2c(C#N)c(N3CCNCC3)nc(-c3ccco3)c2CS1`, the inhibition was 5.55%.
Regarding `CN(C)CCCN=Cc1c(O)n(Cc2ccco2)c(=O)[nH]c1=O`, the inhibition was 2.03%.
The value for `Nc1ccc(C(=O)N/N=C2/CN3CCC2CC3)cc1` was -0.14%; that for `O=[N+]([O-])c1cnc2ccc3ccccc3c2c1` was 9.35%.
With `N#CC1=C(N)Oc2c(c(=O)oc3ccccc23)C1c1ccccc1OC(=O)c1cccs1` (stereo not given), the inhibition was 5.46%.
Consider `COC(=O)C(O)(c1ccc(NC(=O)c2ccco2)c(OC)c1)C(F)(F)F` (stereo not given), for which the inhibition is 1.51%.
The value for `CC[N+]1(C)CCCC(OC(=O)C(O)(c2ccccc2)c2ccccc2)C1` (stereo not given) was 98.6% (active).
As to `CN(C)C(=O)Oc1cc(=O)n2c3c(cccc13)CCC2`, the inhibition was -4.4%.
With `O=c1[nH]c2ccccc2n1C1CCN(C(c2ccccc2)c2nnnn2Cc2ccccc2)CC1` (stereo not given), the inhibition was 27.1% (active).
As for `COC(=O)N(c1ccc(OC)cc1)P1(=S)OCCC(C)O1` (stereo not given), the inhibition is 1.76%.
For `O=c1[nH]c2ccccc2n1C1CCN(C(c2ccnc3ccccc23)c2nnnn2Cc2ccccc2)CC1` (stereo not given), the inhibition was 22.4%.
The value for `COc1ccc(N=Cc2c(O)n(C)c(=O)[nH]c2=O)cc1` was 1.06%; that for `CC1CCCN1CCC(C(N)=O)(c1ccccc1)c1ccccc1` (stereo not given) was 99% (active).
For `O=C(NCC(c1cccnc1)N1CCN(c2ccccc2)CC1)Oc1ccccc1` (stereo not given), the inhibition is -1.68%.
On to `Cc1ccc(N(C)C(=O)Oc2cccc3ccc(C)nc23)cc1`, for which the inhibition is 5.04%.
Take `CCOP(=O)(OCC)C(NC(=O)c1ccc(C)cc1)C(Cl)(Cl)Cl` (stereo not given): the inhibition was 9.97%.
Turning to `CC(=O)N(C1=NCCCS1)c1ccccc1F`, the inhibition was -8.11%.
Take `CCc1nc2ccccc2c(=O)n1-c1cccc(OC)c1`: the inhibition was -8.12%.
Turning to `O=C(Cc1ccccc1)N1CCN(C2CCCCCC2)CC1`, the inhibition is 0.63%.

By inhibition is commonly meant the change of the read-out against control, counted positive when it falls.

The record behind these values is PubChem BioAssay AID624125 (The Scripps Research Institute Molecular Screening Center, 2012).
